# Experimental data reported in PubChem BioAssay (NCATS).
# Inconclusive results are not listed. Active and inactive are the calls of the source. Unless noted, calls follow the shape of the dose curve; as a rule, active = well fitted curve in the direction sought with a large enough effect; inconclusive = small, poorly fitted or top-dose-only effect, or another doubt; inactive = no such curve, though single readings can be large; an effect the other way counts as inactive or inconclusive.
# Legend:
# [1] = biological target: Lysosomal acid glucosylceramidase (Homo sapiens) (UniProt P04062); assay: Glucocerebrosidase-p2 (AID 348; in the data active = potency below about 10 µM; also: potency is read from the fitted curve at half-maximal effect); details: purified GBA, blue fluorogenic substrate, 40 min
# Chain of Lysosomal acid glucosylceramidase (Homo sapiens) (P04062 whole entry, looked up): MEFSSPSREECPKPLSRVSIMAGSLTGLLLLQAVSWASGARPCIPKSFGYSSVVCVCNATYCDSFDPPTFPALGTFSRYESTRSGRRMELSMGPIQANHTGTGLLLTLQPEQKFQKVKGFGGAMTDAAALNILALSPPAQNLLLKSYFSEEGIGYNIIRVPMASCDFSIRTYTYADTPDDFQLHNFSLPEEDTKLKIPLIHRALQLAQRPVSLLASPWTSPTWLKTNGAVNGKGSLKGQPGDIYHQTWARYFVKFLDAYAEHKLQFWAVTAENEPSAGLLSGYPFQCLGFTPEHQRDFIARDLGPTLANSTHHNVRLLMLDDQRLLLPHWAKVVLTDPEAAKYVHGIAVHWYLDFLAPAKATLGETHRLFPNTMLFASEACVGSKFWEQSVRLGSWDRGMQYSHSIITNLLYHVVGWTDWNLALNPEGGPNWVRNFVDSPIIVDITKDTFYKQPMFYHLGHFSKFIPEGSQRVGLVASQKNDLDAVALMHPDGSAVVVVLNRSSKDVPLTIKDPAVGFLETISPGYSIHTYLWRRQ
# Outline: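 Compounds titrated from 0.6 nM upwards against 0.2 nM enzyme in pH 5.9 citric acid/KH2PO4, taurocholate, tween-20; blue fluorogenic substrate 80 uM, 40 min room temperature, stopped and read Ex 365/Em 440 for AC50.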
# [2] = AP1 Signaling Pathway (AID 357; active = well fitted curve in either direction with a large enough effect, not every such curve was filed as active;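 also: ME-180 reporter cells stimulated with EGF at its EC50 level; % is scaled to controls: 0 for no effect and ±100 for the full control effect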); details: ME-180 AP-1-bla reporter, EGF-induced, beta-lactamase ratio, 5 h; at 7.69 µM (top of the series) unless noted
# Outline: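 Cells are seeded overnight, exposed to compound titrations and an EC50 level of EGF for 5 hours at 37 °C, then loaded with CCF4 dye for 2.5 hours. Beta-lactamase activity under the AP-1 element is read as a blue/green ratio.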
# [3] = biological target: Cytochrome P450 1A2 (Homo sapiens) (UniProt P05177); assay: p450-cyp1a2 (AID 410; calls by dose curve; also: potency is read from the fitted curve at half-maximal effect); details: recombinant CYP1A2, luciferin-ME demethylation, luminescence; series mostly up to 57 µM
# Chain of Cytochrome P450 1A2 (Homo sapiens) (P05177 whole entry, looked up): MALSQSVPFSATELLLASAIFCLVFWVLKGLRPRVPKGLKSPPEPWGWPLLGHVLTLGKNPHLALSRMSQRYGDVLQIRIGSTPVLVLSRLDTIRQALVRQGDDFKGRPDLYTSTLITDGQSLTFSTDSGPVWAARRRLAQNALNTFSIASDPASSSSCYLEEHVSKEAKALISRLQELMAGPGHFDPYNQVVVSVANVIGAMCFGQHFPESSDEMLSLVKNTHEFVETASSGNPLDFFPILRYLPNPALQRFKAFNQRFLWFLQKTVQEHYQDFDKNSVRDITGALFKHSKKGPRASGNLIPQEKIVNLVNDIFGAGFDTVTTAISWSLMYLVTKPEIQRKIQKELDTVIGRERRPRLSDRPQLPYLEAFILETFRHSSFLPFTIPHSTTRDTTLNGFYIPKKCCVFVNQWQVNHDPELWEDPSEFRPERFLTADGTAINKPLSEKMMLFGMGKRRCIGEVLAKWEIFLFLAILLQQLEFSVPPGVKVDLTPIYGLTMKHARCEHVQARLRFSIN
# Outline: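 Human CYP1A2 (20nM) demethylated Luciferin-ME at its Km (100uM) in 100mM KPO4. After 10 min compound preincubation, NADPH regeneration ran the reaction 60 min at room temperature. Luciferin was read by luminescence, normalized to 57 uM furafylline.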
# [4] = NFAT Signaling Pathway (AID 444; active = well fitted curve in either direction with a large enough effect, not every such curve was filed as active;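 also: carbachol stimulus at about its EC50 of 1 µM final; % is scaled to controls: 0 for no effect and ±100 for the full control effect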); details: Jurkat NFAT-bla M1, carbachol, beta-lactamase ratio, 5 h; at 7.69 µM (top of the series) unless noted
# Outline: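 Jurkat cells with NFAT-driven β-lactamase reporter and co-expressed M1 receptor, stimulated with carbachol (final 1 uM, ~EC50), compound titration, 5 h at 37 °C. CCF4 loaded 1 h at RT; 460/530 nm ratio gave %activity and AC50.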
# [5] = Stat Signaling Pathway (AID 446; active = well fitted curve in either direction with a large enough effect, not every such curve was filed as active;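 also: ME-180 cervical cancer cells given 40 pM IL-6 alongside compound; SIE-controlled beta-lactamase reporter measured as 460/530 nm FRET emission ratio; % is scaled to controls: 0 for no effect and ±100 for the full control effect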); details: ME-180 SIE beta-lactamase reporter, IL-6 stimulated, 5 h; at 7.69 µM (top of the series) unless noted
# Outline: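 ME-180 SIE-bla cells; overnight plating; cpd + IL-6 40 pM, 5 h, 37 C; LiveBLAzer 2.5 h RT; 460/530 nm emission ratio. Normalized to 300 pM IL-6 and 125 nM JAK inhibitor controls.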
# [6] = biological target: Glucocorticoid receptor (Homo sapiens) (UniProt P04150); assay: GR-GFP Redistribution (AID 450;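 active = compounds whose dose series gives a full or clear partial fitted curve of increased nuclear translocation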; also: potency is read from the fitted curve at half-maximal effect); details: U2OS GR-GFP nuclear translocation, laser cytometry, 2 h
# Chain of Glucocorticoid receptor (Homo sapiens) (P04150 whole entry, looked up, the tested form may be a part): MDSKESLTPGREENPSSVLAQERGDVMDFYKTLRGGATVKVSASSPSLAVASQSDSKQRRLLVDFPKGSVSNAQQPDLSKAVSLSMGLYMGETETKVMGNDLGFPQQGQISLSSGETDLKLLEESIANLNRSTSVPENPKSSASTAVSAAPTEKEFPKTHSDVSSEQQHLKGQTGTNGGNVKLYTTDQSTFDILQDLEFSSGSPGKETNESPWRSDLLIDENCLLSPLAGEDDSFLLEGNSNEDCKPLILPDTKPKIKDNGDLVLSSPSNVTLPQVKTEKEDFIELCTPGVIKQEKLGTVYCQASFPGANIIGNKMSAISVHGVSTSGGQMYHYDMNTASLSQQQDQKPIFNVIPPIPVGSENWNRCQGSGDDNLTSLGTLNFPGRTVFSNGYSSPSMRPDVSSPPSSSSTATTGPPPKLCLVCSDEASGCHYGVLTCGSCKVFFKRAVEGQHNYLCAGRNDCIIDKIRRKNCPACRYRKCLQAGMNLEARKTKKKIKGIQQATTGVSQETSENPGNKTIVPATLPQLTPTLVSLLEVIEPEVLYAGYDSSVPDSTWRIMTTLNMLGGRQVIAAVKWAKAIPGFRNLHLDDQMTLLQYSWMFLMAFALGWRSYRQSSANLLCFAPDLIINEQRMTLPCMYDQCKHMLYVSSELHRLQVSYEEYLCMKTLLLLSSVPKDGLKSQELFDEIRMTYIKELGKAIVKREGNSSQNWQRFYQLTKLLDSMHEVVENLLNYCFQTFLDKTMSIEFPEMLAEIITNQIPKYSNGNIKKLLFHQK
# [7] = biological target: Mitogen-activated protein kinase 10 (Mus musculus) (UniProt Q61831); assay: JNK3 AlphaScreen Assay (AID 530; active = well fitted curve in either direction with a large enough effect, not every such curve was filed as active;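 also: kinase came from lysate of stimulated human HepG2 cells; signal reports phosphorylation of biotinylated GST-cJun 1-79 at Ser73 with 10 µM ATP; % is scaled to controls: 0 for no effect and ±100 for the full control effect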); details: JNK3 lysate, c-Jun phosphorylation; series mostly up to 57.1 µM
# Outline: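 qHTS format: compounds tested as titrations against IL-1beta/TNF-alpha-activated HepG2 lysate JNK3 with biotin-GST-cJun substrate and 10 uM ATP at room temperature. Loss of anti-phospho-cJun AlphaScreen signal indicates inhibition.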
# [8] = biological target: 3',5'-cyclic-AMP phosphodiesterase 4B (Homo sapiens) (UniProt Q07343); assay: qHTS Assay for Inhibitors of PDE-IV (AID 607; active = well fitted activation curve with a large enough effect in the main read-out, with a control signal flat, not every such curve was filed as active; also: % of control where 0% means no effect); details: HEK293 ACTOne CNG channel cells, membrane potential fluorescence; series mostly up to 22.9 µM
# Chain of 3',5'-cyclic-AMP phosphodiesterase 4B (Homo sapiens) (Q07343 whole entry, looked up): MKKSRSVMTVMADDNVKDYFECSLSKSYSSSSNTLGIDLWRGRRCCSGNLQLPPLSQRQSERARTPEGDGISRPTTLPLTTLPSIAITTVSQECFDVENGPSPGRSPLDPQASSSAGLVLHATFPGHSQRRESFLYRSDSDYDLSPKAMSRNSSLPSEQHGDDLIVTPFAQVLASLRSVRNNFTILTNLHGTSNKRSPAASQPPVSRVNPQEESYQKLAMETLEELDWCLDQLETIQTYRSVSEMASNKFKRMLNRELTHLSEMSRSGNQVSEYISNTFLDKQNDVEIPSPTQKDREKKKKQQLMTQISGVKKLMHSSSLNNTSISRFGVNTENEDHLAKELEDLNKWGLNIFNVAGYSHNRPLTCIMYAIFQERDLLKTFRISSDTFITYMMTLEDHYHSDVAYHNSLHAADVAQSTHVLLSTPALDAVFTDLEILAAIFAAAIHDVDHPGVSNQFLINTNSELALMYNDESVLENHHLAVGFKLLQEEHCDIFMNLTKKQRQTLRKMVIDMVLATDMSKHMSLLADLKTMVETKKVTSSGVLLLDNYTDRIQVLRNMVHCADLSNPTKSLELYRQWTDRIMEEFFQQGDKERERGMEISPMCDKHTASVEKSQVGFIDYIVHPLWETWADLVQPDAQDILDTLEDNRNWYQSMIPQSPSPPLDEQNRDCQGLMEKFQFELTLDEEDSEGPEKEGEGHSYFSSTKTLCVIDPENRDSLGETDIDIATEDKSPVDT
# Outline: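 ACTOne HEK293 cells carry a modified cAMP-gated CNG channel and express endogenous PDE4; plated 1000 cells/well, compounds up to 22.9 uM final. Membrane-potential dye fluorescence (ex 535/em 590) was read; parental cells received 10 uM forskolin + 100 uM RO 20-1724.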
# [9] = biological target: Cytochrome P450 3A4 (Homo sapiens) (UniProt P08684); assay: qHTS Assay for Activators of Cytochrome P450 3A4 (AID 885); details: recombinant CYP3A4, Luciferin-PPXE luminescence, 60 min; series mostly up to 57.1 µM; also: nearly all actives have a fitted effect of over 65% in size
# Chain of Cytochrome P450 3A4 (Homo sapiens) (P08684 whole entry, looked up): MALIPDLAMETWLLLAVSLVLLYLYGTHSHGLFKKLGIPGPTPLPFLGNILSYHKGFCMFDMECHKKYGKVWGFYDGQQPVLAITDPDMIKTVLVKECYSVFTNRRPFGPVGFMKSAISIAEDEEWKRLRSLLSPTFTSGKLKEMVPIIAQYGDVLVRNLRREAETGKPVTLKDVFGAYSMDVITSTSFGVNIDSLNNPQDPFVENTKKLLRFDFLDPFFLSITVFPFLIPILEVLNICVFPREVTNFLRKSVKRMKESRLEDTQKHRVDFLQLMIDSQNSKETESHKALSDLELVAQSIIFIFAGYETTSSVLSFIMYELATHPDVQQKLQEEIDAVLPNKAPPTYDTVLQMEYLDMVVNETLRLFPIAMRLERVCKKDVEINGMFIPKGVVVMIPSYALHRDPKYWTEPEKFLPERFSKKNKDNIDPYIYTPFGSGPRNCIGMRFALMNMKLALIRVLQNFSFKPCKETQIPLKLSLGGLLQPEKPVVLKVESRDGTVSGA
# Outline: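 20nM CYP3A4 + 25uM Luciferin-PPXE (=KM), 200mM KPO4; cpd 10 min RT; NADPH regen, 60 min RT; stop w/ detection buffer, 20 min; luminescence. Normalized to 57 uM ketoconazole.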
# [10] = qHTS Assay for Lipid Storage Modulators (AID 1519; calls by dose curve); details: Drosophila S3 cells, BODIPY lipid droplet/cell ratio, laser cytometry, cells loaded with oleic acid; for activity change, negative = inhibition: at 57.5 µM (top of the series)
# Outline: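 Cells seeded at 5,000 per well were treated with compounds over a concentration series and loaded with oleic acid (400 uM, as added). Lipid droplet fluorescence (488 nm excitation, 500-530 nm channel) was read by laser-scanning cytometry and normalized to 20 uM Triacsin C.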
# [11] = biological target: Dual specificity protein kinase CLK4 (Homo sapiens) (UniProt Q9HAZ1); assay: qHTS Assay for Inhibitors of CDC-like Kinase 4 (Kinase-Glo Assay) (AID 1770); details: recombinant Clk4, Kinase-Glo ATP depletion luminescence; series mostly up to 66.7 µM; also: % is scaled to controls: 0 for no effect and ±100 for the full control effect; nearly all actives have a fitted effect of over 65% in size
# Chain of Dual specificity protein kinase CLK4 (Homo sapiens) (Q9HAZ1 whole entry, looked up): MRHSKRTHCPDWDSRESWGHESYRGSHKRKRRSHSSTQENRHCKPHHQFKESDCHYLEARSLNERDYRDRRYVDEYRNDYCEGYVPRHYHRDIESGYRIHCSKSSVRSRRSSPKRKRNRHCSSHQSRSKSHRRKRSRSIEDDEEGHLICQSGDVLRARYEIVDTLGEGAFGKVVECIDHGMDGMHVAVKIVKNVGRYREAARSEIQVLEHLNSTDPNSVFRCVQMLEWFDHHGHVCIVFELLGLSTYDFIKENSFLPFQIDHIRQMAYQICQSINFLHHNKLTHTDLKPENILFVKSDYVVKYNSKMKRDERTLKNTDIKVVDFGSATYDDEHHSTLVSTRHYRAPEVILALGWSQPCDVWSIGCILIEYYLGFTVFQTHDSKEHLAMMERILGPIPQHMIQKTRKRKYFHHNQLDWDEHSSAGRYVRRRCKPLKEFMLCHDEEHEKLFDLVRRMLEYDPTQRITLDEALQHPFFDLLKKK
# Outline: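 25 nM Clk4 with 100 uM RS repeat peptide and 1 uM ATP (final) in Tris pH7.5, 10 mM MgCl2, 4.5 h at room temperature. Remaining ATP measured by Kinase-Glo luciferase luminescence.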
# [12] = biological target: Dual specificity protein kinase CLK4 (Homo sapiens) (UniProt Q9HAZ1); assay: qHTS Assay for Inhibitors of CDC-like Kinase 4 (ADP-Glo Assay) (AID 1771); details: recombinant CLK4, ADP-Glo luminescence; series mostly up to 80 µM; also: % is scaled to controls: 0 for no effect and ±100 for the full control effect; nearly all actives have a fitted effect of over 70% in size
# Outline: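 Clk4 (25 nM) was incubated 1 hr at room temperature with 100 uM RS repeat peptide and 1 uM ATP in buffer with 2 mM MgCl2, 0.5 mM EGTA, 2.5 mM DTT. ADP formed was quantified by ADP-Glo luminescence.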
# [13] = biological target: Dual specificity protein kinase CLK4 (Homo sapiens) (UniProt Q9HAZ1); assay: qHTS Assay for Inhibitors of CDC-like Kinase 4 (ADP-FP Assay) (AID 1795); details: Transcreener ADP fluorescence polarization; series mostly up to 50 µM;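 also: recombinant human CLK4 phosphorylating RS repeat peptide at 1 µM ATP; % is scaled to controls: 0 for no effect and ±100 for the full control effect; nearly all actives have a fitted effect of over 60% in size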
# Outline: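 Recombinant Clk4 (6.25 nM) phosphorylated 100 uM RS repeat peptide with 1 uM ATP in 25 mM Tris pH 7.5, 10 mM MgCl2, 0.5 mM EGTA, 2.5 mM DTT, 0.01% Triton X-100 for 1 h. ADP was detected by Transcreener ADP2 competitive fluorescence polarization after 30 min at room temperature.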
# [14] = biological target: Ubiquitin carboxyl-terminal hydrolase 1 (Homo sapiens) (UniProt O94782); assay: Inhibitors of USP1/UAF1: Pilot qHTS (AID 504865); details: purified USP1/UAF1, Ub-rhodamine cleavage fluorescence; series mostly up to 54.9 µM;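 also: rhodamine fluorescence freed from ubiquitin-rhodamine substrate followed over time; top concentration of the series differs between compounds; % is scaled to controls: 0 for no effect and ±100 for the full control effect; nearly all actives have a fitted effect of over 35% in size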
# Chain of Ubiquitin carboxyl-terminal hydrolase 1 (Homo sapiens) (O94782 whole entry, looked up): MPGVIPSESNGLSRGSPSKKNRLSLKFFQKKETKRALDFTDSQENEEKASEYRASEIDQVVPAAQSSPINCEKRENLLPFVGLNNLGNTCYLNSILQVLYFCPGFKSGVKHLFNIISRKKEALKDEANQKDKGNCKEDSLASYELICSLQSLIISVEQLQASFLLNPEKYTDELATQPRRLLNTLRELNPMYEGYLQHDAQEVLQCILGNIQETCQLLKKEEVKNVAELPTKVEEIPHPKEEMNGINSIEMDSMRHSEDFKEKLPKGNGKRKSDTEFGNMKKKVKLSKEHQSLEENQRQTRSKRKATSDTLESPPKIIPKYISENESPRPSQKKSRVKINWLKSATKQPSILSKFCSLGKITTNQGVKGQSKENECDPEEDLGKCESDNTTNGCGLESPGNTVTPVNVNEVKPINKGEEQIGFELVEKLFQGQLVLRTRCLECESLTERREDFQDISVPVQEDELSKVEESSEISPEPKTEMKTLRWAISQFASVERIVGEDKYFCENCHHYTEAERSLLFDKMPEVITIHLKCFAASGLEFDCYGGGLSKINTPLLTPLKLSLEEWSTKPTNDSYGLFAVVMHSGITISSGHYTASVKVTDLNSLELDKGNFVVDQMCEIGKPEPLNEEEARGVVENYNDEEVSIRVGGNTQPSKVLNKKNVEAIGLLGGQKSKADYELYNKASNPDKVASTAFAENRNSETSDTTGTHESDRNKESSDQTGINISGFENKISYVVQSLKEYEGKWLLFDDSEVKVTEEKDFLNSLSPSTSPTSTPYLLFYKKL
# Outline: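 USP1/UAF1 complex at 1 nM preincubated 15 min at room temperature with compound, then Ub-Rho substrate added at 150 nM final. Fluorescence (480/540 nm) read kinetically in 50 mM HEPES pH 7.8, 0.5 mM EDTA, 1 mM TCEP, 0.1 mg/ml BSA, 0.01% Tween-20.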
# [15] = Primary qHTS for small molecule stabilizers of the endoplasmic reticulum resident proteome: Secreted ER Calcium Modulated Protein (SERCaMP) assay (AID 1508630); details: SH-SY5Y GLuc-SERCaMP (Gaussia luciferase released on ER calcium loss) secretion, thapsigargin, luminescence; series mostly up to 38.4 µM; also: % is scaled to controls: 0 for no effect and ±100 for the full control effect
# Outline: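 GLuc-SERCaMP-expressing SH-SY5Y cells, pretreated 16 h with compound, are challenged with thapsigargin to empty ER calcium stores; after 4 h, coelenterazine is added directly to the medium and luminescence is imaged.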
# [16] = biological target: Glucocorticoid receptor (Homo sapiens) (UniProt P04150); assay: GR-EFC Redistribution (AID 451; calls by dose curve; also: potency is read from the fitted curve at half-maximal effect); details: CHO-K1 GR-EFC translocation, beta-gal luminescence, 2 h
# Outline: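 CHO-K1 cells expressing nuclear EA and GR-ED fragments of b-gal; compounds titrated up to 46 uM final, 2 h at 37 C. GR nuclear translocation read as complemented b-gal luminescence after 1 h RT detection.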
# [17] = biological target: Cytochrome P450 2C19 (Homo sapiens) (UniProt P33261); assay: qHTS Assay for Inhibitors and Substrates of Cytochrome P450 2C19 (AID 899); details: recombinant CYP2C19, luciferin-H EGE luminescence; series mostly up to 57.1 µM; also: potency is read from the fitted curve at half-maximal effect; nearly all actives have a fitted effect of over 60% in size
# Chain of Cytochrome P450 2C19 (Homo sapiens) (P33261 whole entry, looked up): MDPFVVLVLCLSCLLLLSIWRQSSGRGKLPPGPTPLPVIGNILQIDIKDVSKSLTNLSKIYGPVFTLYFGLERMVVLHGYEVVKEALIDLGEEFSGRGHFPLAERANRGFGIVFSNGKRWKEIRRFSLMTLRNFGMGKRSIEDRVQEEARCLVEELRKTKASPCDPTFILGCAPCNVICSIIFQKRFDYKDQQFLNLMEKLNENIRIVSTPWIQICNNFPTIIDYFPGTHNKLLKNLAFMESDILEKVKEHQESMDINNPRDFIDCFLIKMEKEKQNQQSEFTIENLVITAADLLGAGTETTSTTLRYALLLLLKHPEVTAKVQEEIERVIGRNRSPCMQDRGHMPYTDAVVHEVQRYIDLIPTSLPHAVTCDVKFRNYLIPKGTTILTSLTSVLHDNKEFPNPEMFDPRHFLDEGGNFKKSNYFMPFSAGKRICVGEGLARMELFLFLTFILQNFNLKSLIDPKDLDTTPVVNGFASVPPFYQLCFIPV
# Outline: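 5 nM human CYP2C19 with 10uM Luciferin-H EGE (at KM) in 50mM KPO4, compound preincubated 10 min at 37C, then NADPH regeneration for 60 min at 37C. Luciferin read by luminescence after detection reagent; normalized to 57uM ketoconazole as full inhibition.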
# [18] = qHTS Assay for Identification of Small Molecule Agonists for Hypoxia Response Element Signaling Pathway (AID 914; active = well fitted activation curve with a large enough effect in the signal ratio, with a control signal flat, not every such curve was filed as active; the % refers to the signal ratio; also: % of control where 0% means no effect); details: ME-180 (cervical carcinoma) HRE-bla reporter, beta-lactamase ratio, CoCl2, 17 h; activation: stronger effect = higher value
# Outline: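 qHTS titration; ME-180 HRE-bla cells; EC50 CoCl2 co-treatment, 17 h at 37 degrees Celsius; CCF4 dye, ex 405nm, em 460nm and 530nm; %Activity from ratio; AC50.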
# [19] = measured here: cell count channel max response
# [20] = measured here: lipid channel max response
SMILES,Potency [1],"activity change, negative = inhibition [2]",Potency [3],"activity change, negative = inhibition [4]","activity, negative = inhibition [5]",Potency [6],outcome [7],Potency [8],Potency [9],"activity change, negative = inhibition [10]","max response [10, 19] [%]","max response [10, 20] [%]",Potency [11],Potency [12],Potency [13],Potency [14],Potency [15],Potency [16],Potency [17],activation [18]
COCCn1c(=O)c(C)nc2cnc(Oc3ccc(OC)cc3)nc21,> 11.4 µM (inactive),-18.9% (inactive),15.8 µM (active),7.53% (inactive),-8.21% (inactive),> 9.22 µM (inactive),inactive,inactive,inactive,1.21% (inactive),29.1,27.3,inactive,inactive,inactive,inactive,inactive,,,
COc1ccc(CNc2ccnc(-c3ccc4c(c3)OCO4)n2)c(OC)c1,> 11.4 µM (inactive),-15% (inactive),1.26 µM (active),-5.96% (inactive),-2.09% (inactive),> 46 µM (inactive),inactive,,inactive,4.67% (inactive),13.5,17.1,inactive,inactive,inactive,inactive,inactive,> 46 µM (inactive),2.51 µM (active),
CNc1ccnc(-c2ccccc2OC)n1,> 11.4 µM (inactive),4.71% (inactive),5.01 µM (active),8.86% (inactive),16.8% (inactive),> 46 µM (inactive),inactive,inactive,inactive,6.44% (inactive),21.3,26.2,inactive,inactive,inactive,inactive,inactive,> 46 µM (inactive),,7.18% (inactive)
Cn1c(=O)c(-c2cc(F)cc(F)c2)nc2cnc(N3CCOCC3)nc21,> 11.4 µM (inactive),-11% (inactive),5.01 µM (active),14.4% (inactive),-1.78% (inactive),> 9.22 µM (inactive),inactive,inactive,,4.75% (inactive),16.8,22.4,inactive,inactive,inactive,inactive,inactive,> 46 µM (inactive),,-3.42% (inactive)
Cc1nc2cnc(N(C)C)nc2n(C2CC2)c1=O,> 11.4 µM (inactive),-20% (inactive),3.98 µM (active),4.63% (inactive),-4.62% (inactive),> 9.22 µM (inactive),inactive,inactive,,5.93% (inactive),14.1,18.5,inactive,inactive,inactive,inactive,inactive,> 46 µM (inactive),,9.86% (inactive)
